Consider 16 compounds from PubChem BioAssay (NCATS).

Assay [1] addresses Cytochrome P450 3A7 (Homo sapiens) (UniProt P24462). The assay is described as follows: Cytochrome P450 family 3 subfamily A member 7 (CYP3A7) small molecule antagonists: luciferase biochemical qHTS assay (AID 1963596). Further: on the % scale 0 is the no-effect control and ±100 the full control effect; nearly all actives have a fitted effect of over 40% in size. In short, it runs like this:
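Luminescence from luciferin released by CYP3A7 from a proluciferin substrate, read 20 min after detection reagent. Compound and enzyme-substrate mix sat 10 min before NADPH regeneration solution; reaction ran 1 h at room temperature.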
(In general: Quantitative high-throughput screening tests each substance at several concentrations.)

Assay [2] can be described thus: Viability qHTS for spleen associated tyrosine kinase inhibitor (SYKi) naive MV4-11 cells (AID 1963823). Further: nearly all actives have a fitted effect of over 40% in size. Further: potency means the concentration at half of the fitted maximal effect. In short, it runs like this: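 Compounds were dispensed acoustically onto plates, MV4-11 cells (SYKi-naive) added at 500 per well, and plates incubated 72 hr at 37 C. CellTiter-Glo was added and luminescence measured after 10 min.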
Assay [3] in a line: Viability qHTS for spleen associated tyrosine kinase inhibitor (SYKi) drug resistant MV4-11 cells (AID 1963824). Further: nearly all actives have a fitted effect of over 35% in size. Further: potency means the concentration at half of the fitted maximal effect. In short, it runs like this:
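SYK inhibitor-resistant MV4-11 AML cells, 500 per well, added to predispensed compounds and incubated 72 hr at 37 C, 5% CO2. Viability measured by CellTiter-Glo luminescence after 10 min at room temperature.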

Assay [4] is described as follows: Quantitative highthroughput screen to assess conditional lethalithy of NOMO1 cells grown in RPMI1640 with untreated serum (RPMI+s) (AID 1963876). Further: nearly all actives have a fitted effect of over 35% in size. Further: potency means the concentration at half of the fitted maximal effect.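 On Viability: 100% = DMSO wells and 0% = empty wells without cells.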 The procedure, abridged:
(§1)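 Each medium arm—HPLM with 10% dialyzed FBS, or RPMI1640 with 5 mM glucose and 10% untreated or dialyzed FBS—was screened against an 11-point, 3-fold compound titration for 48 h at 37 °C, with CellTiter-Glo luminescence as endpoint.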

A short description of assay [5]: Quantitative highthroughput screen to assess conditional lethalithy of NOMO1 cells grown in RPMI1640 with dialyzed fetal bovine serum (RPMI+ds) (AID 1963877). Further: nearly all actives have a fitted effect of over 30% in size. Further: potency means the concentration at half of the fitted maximal effect.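 On Viability: series mostly up to about 46 µM; 100% = DMSO control wells and 0% = empty wells.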 In short, it runs like this: as §1
Assay [6] in a line: Quantitative highthroughput screen to assess conditional lethalithy of P12 Ichikawa cells grown in Human Plasma-Like Medium with dialyzed fetal bovine serum (HPLM+ds) (AID 1963879). Further: nearly all actives have a fitted effect of over 35% in size. Further: potency means the concentration at half of the fitted maximal effect. On Viability: series mostly up to about 46 µM. Conditions: Potency: viability. In short, it runs like this:
as §1

Assay [7] in a line: Quantitative highthroughput screen to assess conditional lethalithy of P12 Ichikawa cells grown in RPMI1640 with dialyzed fetal bovine serum (RPMI+ds) (AID 1963880). Further: nearly all actives have a fitted effect of over 35% in size. Further: potency means the concentration at half of the fitted maximal effect.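 On Viability: 100% = DMSO wells and 0% = empty wells on each plate.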 The conditions noted are these: Potency: P12-Ichikawa viability. In short, it runs like this: as §1
The nature of assay [8]: Quantitative highthroughput screen to assess conditional lethalithy of P12 Ichikawa cells grown in RPMI1640 with untreated serum (RPMI+s) (AID 1963881). Further: nearly all actives have a fitted effect of over 35% in size. Further: potency means the concentration at half of the fitted maximal effect.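 On Viability: series mostly up to about 46 µM; 100% = DMSO wells and 0% = empty wells without cells.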 Conditions: Potency: viability. In short, it runs like this:
as §1

Assay [9] is described as follows: Quantitative highthroughput screen to assess conditional lethalithy of SEM cells grown in Human Plasma-Like Medium with dialyzed fetal bovine serum (HPLM+ds) (AID 1963882). Further: nearly all actives have a fitted effect of over 35% in size. Further: potency means the concentration at half of the fitted maximal effect. On Viability: series mostly up to about 46 µM. In short, it runs like this: as §1
Assay [10] in a line: Cellular viability qHTS for adrenocortical cancer (ACC) cell line SW-13 (AID 1963989). Further: nearly all actives have a fitted effect of over 65% in size. Further: potency means the concentration at half of the fitted maximal effect.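 On activity (max response): cells grown in serum-free medium with ITS supplement; on the % scale 0 is the no-effect control and ±100 the full control effect.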 The conditions noted are these: SW-13 ACC cells viability, CellTiter-Glo, 48 h; activity (max response): stronger effect = lower value. The procedure, abridged: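 SW-13 cells in ITS-supplemented serum-free DMEM were plated overnight, then exposed for 48 h at 37C to compound titrations (up to 46 uM final). Viability was read by CellTiter-Glo luminescence; four-parameter logistic fits gave IC50 and efficacy.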

Assay [11] in a line: Cellular viability qHTS for adrenocortical cancer (ACC) cell line NCI-H295R (AID 1963990). Further: nearly all actives have a fitted effect of over 60% in size. Further: potency means the concentration at half of the fitted maximal effect. In short, it runs like this: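 Luminescent ATP read-out (CellTiter-Glo, 20 min RT) after 48 h drug exposure of NCI-H295R cells; a titration up to 46 uM final. Data normalized to doxorubicin (100% inhibition) and DMSO (0%); 4-parameter fit gives IC50, max response.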
Assay [12] in a line: Quantitative highthroughput screen to assess conditional lethalithy of NOMO1 cells grown in Human Plasma-Like Medium with dialyzed fetal bovine serum (HPLM+ds) (AID 1963878). Further: nearly all actives have a fitted effect of over 35% in size. Further: potency means the concentration at half of the fitted maximal effect.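 On Viability: 100% = DMSO wells and 0% = empty wells on each plate.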 The procedure, abridged:
as §1

The nature of assay [13]: Quantitative highthroughput screen to assess conditional lethalithy of SEM cells grown in RPMI1640 with unreated serum (RPMI+s) (AID 1963883). Further: nearly all actives have a fitted effect of over 35% in size. Further: potency means the concentration at half of the fitted maximal effect.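 On Viability: 100% = DMSO wells and 0% = empty wells without cells.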 The procedure, abridged: as §1
Assay [14] can be described thus: Quantitative highthroughput screen to assess conditional lethalithy of SEM cells grown in RPMI1640 with dialyzed fetal bovine serum (RPMI+ds) (AID 1963884). Further: nearly all actives have a fitted effect of over 35% in size. Further: potency means the concentration at half of the fitted maximal effect.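 On Viability: series mostly up to about 46 µM; 100% = DMSO control wells and 0% = empty wells without cells.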 In short, it runs like this: as §1

Structures are written as SMILES. Values joined by “and” are separate entries in the source; they are usually repeats but may differ in a detail not shown here. Identical values can stand only once. Results filed as inconclusive are left out. More than one record can exist for a structure, and the calls need not agree. Active and inactive are the calls of the source. The call rests on the fitted dose curve; in most records, active means well fitted curve in the direction sought with a large enough effect; inconclusive means small, poorly fitted or top-dose-only effect, or another doubt; inactive means no such curve, though single readings can be large; an effect the other way counts as inactive or inconclusive.

Chain of Cytochrome P450 3A7 (Homo sapiens) (P24462 whole entry, looked up): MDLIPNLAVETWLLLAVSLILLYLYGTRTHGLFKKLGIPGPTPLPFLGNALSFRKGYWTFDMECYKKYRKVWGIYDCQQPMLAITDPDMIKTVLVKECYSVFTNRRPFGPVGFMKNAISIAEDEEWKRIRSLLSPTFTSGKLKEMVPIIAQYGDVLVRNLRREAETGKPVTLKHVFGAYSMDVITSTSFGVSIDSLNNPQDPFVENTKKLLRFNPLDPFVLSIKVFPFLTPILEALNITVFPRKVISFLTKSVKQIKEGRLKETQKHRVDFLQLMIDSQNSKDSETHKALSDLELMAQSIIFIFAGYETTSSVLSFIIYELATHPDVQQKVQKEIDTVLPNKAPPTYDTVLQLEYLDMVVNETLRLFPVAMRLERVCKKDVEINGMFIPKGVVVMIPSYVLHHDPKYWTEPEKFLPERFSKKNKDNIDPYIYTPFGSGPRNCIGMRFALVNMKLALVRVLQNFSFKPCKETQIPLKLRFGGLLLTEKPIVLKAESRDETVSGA

Take `c1ccc([C@H]2CN3CCSC3=N2)cc1`: the Potency result in assay [1], in assay [2], in assay [3], in assay [4], in assay [5] and in assay [6] was “inactive” each time. In addition, the Potency result in assay [7], in assay [8], in assay [9] and in [11] was “inactive” throughout. Besides, the activity (max response) in [10] is -16.6% (inactive) and 4.55% (inactive).

Regarding `CN1CCN(c2c(F)cc3c(=O)c(C(=O)O)cn(CCF)c3c2F)CC1`, the Potency entry in [1], in assay [2], in assay [3], in assay [4], in assay [5] and in assay [12] was “inactive” in each case. In addition, the Potency result in assay [6], in assay [8], in assay [9], in assay [13] and in assay [14] was “inactive” throughout. Besides, the activity (max response) in assay [10] was -1.49% (inactive).

Consider `O=C(Nc1cccnn1)N1CCC(=Cc2cccc(Oc3ccc(C(F)(F)F)cn3)c2)CC1`, for which the Potency entry in assay [1], in [4], in assay [5], in assay [6], in assay [7] and in [8] was “inactive” in each case. Further, the Potency entry in [9] and in assay [13] was “inactive” throughout. Also, the Potency is 7.42 µM (active) in assay [2]; 10.3 µM (active) and 6.61 µM (active) in [3]; 15.8 µM (active) in assay [11].

As for `COc1cc2c(Nc3ccc(Cl)c(Cl)c3F)ncnc2cc1OCC1C[C@@H]2CN(C)C[C@@H]2C1` (stereo partly drawn), in assay [1], the Potency result is “inactive”. Also, the Potency in [2] is 1.86 µM (active); in [3], 2.31 µM (active) and 2.95 µM (active); in [5], 23.4 µM (active); in assay [12], 13.2 µM (active); in assay [6], 20.9 µM (active); in assay [7], 23.4 µM (active). In addition, the Potency in assay [9] is 14.8 µM (active); in assay [13] it was 20.9 µM (active); in assay [14] it was 20.9 µM (active); in [10], 2 µM (active); in [11], 7.94 µM (active) and 8.91 µM (active).

With `Cc1cnc(NC(=O)C2=C(O)c3ccccc3S(=O)(=O)N2C)s1`, the Potency entry in assay [1], in assay [2], in assay [3], in assay [6], in assay [7] and in [8] was “inactive” in each case. Further, the Potency entry in assay [9], in [13], in [14] and in [11] was “inactive” each time. Further, the activity (max response) in [10] was 12.3% (inactive) [middle of 4 runs].

Turning to `COC(=O)Nc1nc2ccc(C(=O)c3cccs3)cc2[nH]1`, the Potency entry in assay [1] is “inactive”. The Potency is 0.106 µM (active) in [2]; 42.2 nM (active) and 118 nM (active) in assay [3]; 29.6 nM (active) in [8]; 8.2 nM (active) and 126 nM (active) in [10]; 9.2 nM (active) and 158 nM (active) in assay [11].

For `CC12CC3CC(C)(C1)CC(N)(C3)C2`, the Potency result in [1], in assay [2], in [9], in assay [13] and in [14] was “inactive” throughout. Moreover, the Potency in assay [3] is 3.76 µM (active); in assay [5], 18.7 µM (active). Besides, the activity (max response) in assay [10] was -3.68% (inactive).

In the case of `CC(C)NCC(O)COc1ccc(CCOCC2CC2)cc1` (stereo not drawn), the Potency result in [1], in assay [2], in assay [3], in assay [6], in [8] and in assay [9] was “inactive” throughout. Besides, the Potency entry in assay [13], in [14] and in assay [11] was “inactive” in each case. Besides, the Potency in [12] is 16.6 µM (active). Moreover, the activity (max response) in assay [10] was -8.57% (inactive).

`Cc1ccc(S(=O)(=O)NC(=O)NN2CC3CCCC3C2)cc1` (stereo not drawn): the Potency entry in [1], in assay [2], in assay [3] and in [11] was “inactive” throughout. In addition, the Potency was 5.9 µM (active) in [6]; 2.96 µM (active) in [7]; 4180 nM (active) in assay [8]; 5.9 µM (active) in assay [9]; 4.18 µM (active) in assay [13]; 2.96 µM (active) in assay [14]. Besides, the activity (max response) in assay [10] is 5.83% (inactive) and 9.36% (inactive).

Consider `CCn1cc(C(=O)O)c(=O)c2cc(F)c(N3CCNCC3)nc21`, for which the Potency entry in [1], in assay [6], in [8], in [9], in assay [13] and in assay [14] was “inactive” each time. Moreover, in assay [11], the Potency entry was “inactive”. The Potency was 0.0335 µM (active) in assay [2] and 2.66 µM (active) in [3]. Besides, the activity (max response) in assay [10] was 4.85% (inactive).

In the case of `CN1C(C(=O)Nc2ccccn2)=C(O)c2sccc2S1(=O)=O`, the Potency result in [1], in assay [3], in assay [6], in [7], in [8] and in assay [9] was “inactive” each time. For the same compound, the Potency entry in assay [13] and in assay [14] was “inactive” in each case. For the same compound, the Potency in assay [2] is 750 nM (active) and inactive. Also, in assay [10], the activity (max response) is 0.0862% (inactive) and -19.6% (inactive).

Take `COc1cccc2c1CCCC2CCCN1CCN(C2CCCCC2)CC1` (stereo not drawn): the Potency entry in assay [1] is “inactive”. The Potency is 16.6 µM (active) in [2], 10.5 µM (active) in assay [3], 20.9 µM (active) in [4] and 18.7 µM (active) in assay [7].

Turning to `Cn1c(=O)c2c(ncn2CC(O)CO)n(C)c1=O` (stereo not drawn), the Potency entry in assay [1], in [2], in assay [3], in assay [12], in assay [6] and in assay [7] was “inactive” each time. Besides, the Potency result in assay [8], in assay [9], in assay [13], in assay [14] and in [11] was “inactive” throughout. Besides, the activity (max response) in assay [10] is 9.53% (inactive) and 9.36% (inactive).

Take `CC(C)(C)NCC(O)c1ccc(O)c(CO)c1` (stereo not drawn): the Potency result in [1], in assay [2], in assay [3], in assay [9], in [13] and in assay [14] was “inactive” throughout. Further, the Potency entry in [11] was “inactive”. Besides, the Potency in assay [8] is 4180 nM (active).

As for `CNc1nc(Nc2cnn([C@H]3CCN(C4COC4)C[C@@H]3F)c2Cl)ncc1C(F)(F)F`, the Potency entry in assay [1] and in [11] was “inactive” in each case. For the same compound, the Potency is 1.3 µM (active) in assay [2], 1.86 µM (active) in assay [3], 1.66 µM (active) in assay [4] and 2.34 µM (active) in assay [14]. Besides, the activity (max response) in assay [10] was -2.31% (inactive).

Consider `COc1cccc2cc(-c3nc(C4CCC(C(=O)O)CC4)n4ncnc(N)c34)[nH]c12` (stereo not drawn), for which, in [1], the Potency entry is “inactive”. Further, the Potency in [2] was 461 nM (active) and 366 nM (active); in assay [3], 580 nM (active) and 461 nM (active); in [6] it was 0.296 µM (active); in assay [8] it was 590 nM (active); in assay [9] it was 0.59 µM (active); in assay [13], 0.935 µM (active). The Potency in [14] is 1.18 µM (active).
